Measurements reported in PubChem BioAssay (EPA / NIEHS).
Records with an inconclusive call do not appear. Calls of active or inactive are those of the source. How the source made its calls, unless noted: active means hit-call score of the fitted dose curve at least 0.9, where 1 is the maximum; inactive means score below 0.9.

Legend:
[1] = APR_HepG2_CellCycleArrest_1hr: Apredica 1-hour HepG2 Assay for Cell Cycle Arrest (AID 2282666); conditions: high-content imaging, actives raise or lower the signal
Procedure, shortened: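 HepG2 cells exposed for 1 h to 0.39–200 uM compound (0.5% DMSO). Fixed, Hoechst-stained nuclei imaged by ArrayScan; DNA content quantified by Cell Cycle analysis; bidirectional fit against DMSO.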

[2] = APR_HepG2_CellLoss_1hr: Apredica 1-hour HepG2 Assay for Cell Loss (AID 2282668); conditions: high-content imaging;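 further: curves fitted both ways against DMSO so gain or loss of cells counts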
Procedure, shortened: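 HepG2 cells were treated for 1 h with compound at 0.39–200 uM, in duplicate, in 0.5% DMSO. After formaldehyde fixation, Hoechst 33342-stained nuclei were imaged on an ArrayScan to count cells. Data were fitted bidirectionally versus DMSO.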

[3] = APR_HepG2_MicrotubuleCSK_1hr: Apredica 1-hour HepG2 Assay for Microtubule CSK Stabilty (AID 2282669); conditions: HepG2 microtubule cytoskeleton imaging, actives raise or lower the signal
Procedure, shortened: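 HepG2 cells exposed 1 h to 0.39–200 uM compound (0.5% DMSO, duplicates), then formaldehyde-fixed, permeabilized and immunostained for alpha-tubulin with Hoechst nuclei. Imaged by ArrayScan high-content analysis; bidirectional fit versus DMSO.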

[4] = APR_HepG2_P-H2AX_1hr: Apredica 1-hour HepG2 Assay for H2AX Phosphorylation (AID 2282673); conditions: high-content imaging, actives raise or lower the signal
Procedure, shortened: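 HepG2 dosed 1 hr at 0.39-200 uM (0.5% DMSO final), duplicate. Fixed in 3.7% formaldehyde, Triton permeabilized, immunostained for phospho-histone H2A.x (1:200) with Hoechst 33342; ArrayScan 20x imaging, bidirectional fit vs DMSO.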

[5] = APR_HepG2_MitoMembPot_1hr: Apredica 1-hour HepG2 Assay for Mitochondrial Membrane Potential (AID 2282675); conditions: imaging, actives raise or lower the signal
Procedure, shortened: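 HepG2 cells dosed 1 hour with 0.39–200 uM compound in duplicate, 0.5% DMSO final. MitoTracker Red CMXRos (250 nM, 30 min) loaded before formaldehyde fixation; fluorescence quantified by high-content imaging, bidirectional fitting versus DMSO.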

[6] = APR_HepG2_CellCycleArrest_24hr: Apredica 24-hour HepG2 Assay for Cell Cycle Arrest (AID 2282905); conditions: imaging, actives raise or lower the signal;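 further: cell cycle arrest scored as ratio of 2N to 4N nuclear DNA content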
Procedure, shortened: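 Cell cycle arrest is scored from nuclear DNA content measured by high-content imaging of Hoechst 33342-stained HepG2 cells following 24-hour treatment at ten concentrations up to 200 uM, with DMSO as baseline.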

[7] = APR_HepG2_StressKinase_1hr: Apredica 1-hour HepG2 Assay for Stress Kinase (AID 2282906); conditions: HepG2 stress kinase (phospho-c-Jun) imaging, actives raise or lower the signal
Procedure, shortened: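 HepG2 cells dosed 0.39-200 uM (0.5% DMSO) for 1 h, then formaldehyde-fixed. Stress kinase read by phospho-c-Jun immunofluorescence using high-content imaging; bidirectional fit vs DMSO.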

[8] = APR_HepG2_NuclearSize_24hr: Apredica 24-hour HepG2 Assay for Nuclear Size (AID 2282907); conditions: high-content imaging, actives raise or lower the signal
Procedure, shortened: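 Compounds in DMSO (final 0.5%) were added to human HepG2 hepatoma cells at ten concentrations up to 200 uM for 24 hr. Fixed nuclei were stained with Hoechst 33342, and nuclear diameter was quantified from automated images.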

[9] = APR_HepG2_CellLoss_24hr: Apredica 24-hour HepG2 Assay for Cell Loss (AID 2282908); conditions: high-content imaging
Procedure, shortened: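 Cell number is quantified by fluorescence imaging of Hoechst 33342-stained nuclei following dosing at 0.39–200 uM in 0.5% DMSO. Curves are fitted in both directions from the DMSO baseline.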

[10] = APR_HepG2_MicrotubuleCSK_24hr: Apredica 24-hour HepG2 Assay for Microtubule CSK Stabilty (AID 2282909); conditions: HepG2 microtubule cytoskeleton imaging, actives raise or lower the signal
Procedure, shortened: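 Steps: dose HepG2 for 24 h (0.39–200 uM, 0.5% DMSO); fix 30 min in 3.7% formaldehyde at room temperature; permeabilize; stain alpha-tubulin 60 min; image microtubule cytoskeleton at 20x. Signal change fitted in both directions relative to DMSO.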

[11] = APR_HepG2_MitoMembPot_24hr: Apredica 24-hour HepG2 Assay for Mitochondrial Membrane Potential (AID 2282911); conditions: imaging, actives raise or lower the signal
Procedure, shortened: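 Human hepatoma HepG2 cultures received ten compound concentrations up to 200 uM for 24 hr. Membrane-potential dye signal, captured by automated fluorescence microscopy, was scored for gain or loss against DMSO controls.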

[12] = APR_HepG2_MitoMass_24hr: Apredica 24-hour HepG2 Assay for Mitochondrial Mass (AID 2282912); conditions: high-content imaging, actives raise or lower the signal
Procedure, shortened: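 The liver line HepG2 was dosed in duplicate across a 0.39–200 uM series, with final DMSO held at 0.5% v/v, and harvested at 24 hr. High-content imaging measured mitochondrial dye staining.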

[13] = APR_HepG2_CellCycleArrest_72hr: Apredica 72-hour HepG2 Assay for Cell Cycle Arrest (AID 2282914); conditions: high-content imaging, actives raise or lower the signal
Procedure, shortened: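 Cell cycle arrest in HepG2 was scored from nuclear DNA content after 72 hr compound treatment (0.39–200 uM). Activity, either gain or loss, was fitted against the DMSO baseline.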

[14] = ACEA_ER_80hr: ACEA Biosciences xCELLigence Real-Time Cell Analysis on Estrogen Receptor Agonism for Proliferation (AID 2282667; active means hit-call score of the fitted dose curve at least 0.9, where 1 is the maximum); conditions: T47D proliferation, impedance (xCELLigence), 80 h
Procedure, shortened: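 Cell-growth kinetics were measured by impedance in T47D cells treated continuously with compound (top 100 uM final, 1:4 steps, 8 points). Activity at 80 h was scored as signal gain over the DMSO baseline.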

[15] = APR_HepG2_p53Act_1hr: Apredica 1-hour HepG2 Assay for p53 Activation (AID 2282671); conditions: high-content imaging, actives raise or lower the signal
Procedure, shortened: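 HepG2 cells treated 1 h with compound at 0.39–200 uM (10 concentrations, duplicate) in 0.5% DMSO. Formaldehyde-fixed, permeabilised cells immunostained for p53 with Hoechst 33342; high-content imaging, bidirectional fit versus DMSO.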

[16] = APR_HepG2_p53Act_24hr: Apredica 24-hour HepG2 Assay for p53 Activation (AID 2282913); conditions: high-content imaging, actives raise or lower the signal;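 further: p53 protein immunofluorescence averaged per cell in HepG2 with Hoechst nuclei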
Procedure, shortened: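 Automated fluorescence imaging quantifies p53 immunostaining in HepG2 cells after a 24 hr exposure (0.39–200 uM, duplicate, 0.5% DMSO). Nuclei are located by Hoechst 33342 staining.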

[17] = APR_HepG2_MitoMass_1hr: Apredica 1-hour HepG2 Assay for Mitochondrial Mass (AID 2282674); conditions: high-content imaging, actives raise or lower the signal
Procedure, shortened: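 HepG2 cells dosed 1 hr with 0.39-200 uM compound (0.5% DMSO), duplicate wells. Mitochondria stained with 250 nM MitoTracker Red CMXRos for 30 min before formaldehyde fixation, imaged at 20x by ArrayScan; bidirectional fit versus DMSO.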

[18] = APR_HepG2_MitoticArrest_24hr: Apredica 24-hour HepG2 Assay for Mitotic Arrest (AID 2282910); conditions: high-content imaging, actives raise or lower the signal
Procedure, shortened: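 Compounds are dosed onto HepG2 cells across ten concentrations up to 200 uM for 24 hr. Cells are then fixed in 3.7% formaldehyde, permeabilised, and labelled for phospho-histone H3 and nuclei; images are scored by cell cycle analysis and fitted bidirectionally relative to DMSO.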

[19] = APR_HepG2_NuclearSize_1hr: Apredica 1-hour HepG2 Assay for Nuclear Size (AID 2282670); conditions: high-content imaging, actives raise or lower the signal
Procedure, shortened: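 HepG2 cells dosed 1 hr with 0.39–200 uM compound (0.5% DMSO), formaldehyde-fixed, Hoechst 33342-stained and imaged at 20x; nuclear diameter from nuclear stain, fitted bidirectionally against DMSO.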

[20] = APR_HepG2_MitoticArrest_1hr: Apredica 1-hour HepG2 Assay for Mitotic Arrest (AID 2282672); conditions: high-content imaging, actives raise or lower the signal
Procedure, shortened: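 HepG2 cells exposed 1 hr to compounds at 0.39–200 uM (0.5% v/v DMSO final), then fixed in 3.7% formaldehyde and immunostained for phospho-histone H3 with Hoechst 33342. Mitotic arrest scored by automated fluorescence imaging, fitted bidirectionally versus DMSO.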

Measured: outcome

COCc1cnc(C2=NC(C)(C(C)C)C(=O)N2)c(C(=O)O)c1 (stereo unspecified)
inactive: [1] | [2] | [3] | [4] | [5] | [6] | [7] | [8] | [9] | [10] | [11] | [12] | [13]

CCC(C)n1c(=O)[nH]c(C)c(Br)c1=O (stereo unspecified)
inactive: [1] | [14] | [2] | [3] | [15] | [4] | [5] | [6] | [7] | [8] | [9] | [10] | [11] | [12] | [16] | [13]

CCOc1nc(C(Cl)(Cl)Cl)ns1
inactive: [1] | [2] | [3] | [15] | [4] | [17] | [5] | [6] | [7] | [8] | [9] | [10] | [18] | [11] | [12] | [16] | [13]

C=CCOC(=O)C(C)(C)OC(=O)c1cc(-n2c(=O)cc(C(F)(F)F)n(C)c2=O)ccc1Cl
inactive: [1] | [2] | [15] | [4] | [17] | [5] | [6] | [7] | [8] | [9] | [10] | [11] | [12] | [16] | [13]

O=C(O)c1c(Cl)ccc2cc(Cl)cnc12
inactive: [1] | [19] | [20] | [4] | [17] | [5] | [6] | [7] | [8] | [9] | [10] | [11] | [12] | [13]

CC(C)N1C(=O)c2ccccc2NS1(=O)=O
inactive: [14] | [2] | [3] | [15] | [4] | [17] | [5] | [6] | [7] | [8] | [9] | [10] | [11] | [12] | [16] | [13]

Clc1cccc(C(Cl)(Cl)Cl)n1
inactive: [14] | [2] | [3] | [19] | [15] | [20] | [4] | [5] | [6] | [7] | [8] | [9] | [10] | [18] | [11] | [12] | [16] | [13]

COc1cc(OC)nc(NC(=O)NS(=O)(=O)c2ncccc2OCC(F)(F)F)n1
inactive: [14] | [2] | [19] | [15] | [20] | [4] | [17] | [5] | [6] | [7] | [8] | [9] | [10] | [11] | [12] | [16] | [13]
